From PubChem BioAssay (NCI)
The panel holds about 83,000 compounds, 20% with a hit somewhere; the sample as a whole holds those more often.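 Note: values are percent growth. 100 is the growth of untreated cells, values between 100 and 0 indicate rising inhibition; between -100 and 0 indicates cell death.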 The source made the active and inactive calls. Rule for the calls: active = growth percent below 10; inactive = the rest.

What was measured:
Assay in all cases: NCI-60 one-dose screen, 48 h (100 = growth as untreated, 0 = no growth, -100 = all killed)
Conditions in all cases: 10 µM unless noted
BT-549 breast = test system: BT-549 breast
MDA-MB-435 melanoma = test system: MDA-MB-435 melanoma
SW-620 colon = test system: SW-620 colon
HCT-116 colon = test system: HCT-116 colon
HCC-2998 colon = test system: HCC-2998 colon
KM12 colon = test system: KM12 colon
MCF7 breast = test system: MCF7 breast

SMILES	growth (BT-549 breast)	growth (MDA-MB-435 melanoma)	growth (SW-620 colon)	growth (HCT-116 colon)	growth (HCC-2998 colon)	growth (KM12 colon)	growth (MCF7 breast)
NC(N)=NN=c1c(=O)c2ccccc2c1=O	92.3% (inactive)	12.7% (inactive)	-67% (active)	-37.8% (active)	112% (inactive)	73.8% (inactive)	
COc1ccc(-c2c(N)noc2-c2cc(OC)c3c(c2)OCCO3)cc1	20.4% (inactive)	-7.52% (active)	27% (inactive)	0.565% (active)	18.9% (inactive)	0.643% (active)	
Cc1scc2c1N(C(=O)CN1CCN(C)CC1)c1ccccc1NC2=O	110% (inactive)	110% (inactive)	112% (inactive)	111% (inactive)	103% (inactive)	113% (inactive)	
Cc1c(N(C)CS(=O)(=O)O)c(=O)n(-c2ccccc2)n1C	96.5% (inactive)	103% (inactive)	108% (inactive)	105% (inactive)	121% (inactive)	109% (inactive)	
C=C(C)[C@H]1CC/C(C)=C/CC[C@]2(C)O[C@H]2CC/C(COC(C)=O)=C\C1=O		95.2% (inactive)	109% (inactive)	95% (inactive)	103% (inactive)	143% (inactive)	110% (inactive)
CCCc1nn(C)c2c(=O)[nH]c(-c3cc(S(=O)(=O)N4CCN(C)CC4)ccc3OCC)nc12	94.5% (inactive)	100% (inactive)	115% (inactive)	98.8% (inactive)	108% (inactive)	103% (inactive)	
CC(C)c1nc(N(C)S(C)(=O)=O)nc(-c2ccc(F)cc2)c1/C=C/[C@@H](O)C[C@@H](O)CC(=O)O	103% (inactive)	109% (inactive)	107% (inactive)	98.2% (inactive)	97.5% (inactive)	95.8% (inactive)	
CCCCCCOc1ccc(/C=N/NC(N)=S)cc1	-5% (active)		23.3% (inactive)	33.6% (inactive)	72.1% (inactive)	48.9% (inactive)	56.6% (inactive)
Clc1ccc(CCC(Cn2ccnc2)Sc2c(Cl)cccc2Cl)cc1 (centres undefined)	52% (inactive)	53.9% (inactive)	65.2% (inactive)	23.2% (inactive)	56.6% (inactive)	51.8% (inactive)	
O=C(NCCCO)c1cc(Cl)ccc1O	19.2% (inactive)		23.1% (inactive)	10.9% (inactive)	21.4% (inactive)	14.5% (inactive)	18.9% (inactive)
CCOC(Cc1c(N)[nH]c(=S)[nH]c1=O)OCC	102% (inactive)		105% (inactive)	103% (inactive)	113% (inactive)	112% (inactive)	96.8% (inactive)
O=C(OCCBr)c1ccc(Cl)c([N+](=O)[O-])c1	107% (inactive)		103% (inactive)	92.4% (inactive)	42.9% (inactive)	63.1% (inactive)	44.7% (inactive)
CCC[C@H](N[C@@H](C)C(=O)N1[C@H](C(=O)O)C[C@@H]2CCCC[C@@H]21)C(=O)OCC	113% (inactive)	112% (inactive)	114% (inactive)	106% (inactive)	103% (inactive)	104% (inactive)	
O=C1CC(C(F)(F)F)=NN1C(=O)c1nn(-c2ccc(Cl)cc2)cc1O		95.3% (inactive)	97.1% (inactive)	74.1% (inactive)	89.7% (inactive)	79.9% (inactive)	102% (inactive)
